This is a sample that favours compounds with a hit; in the whole collection about 2.5% have one here.
CCT modulator = changes cytosolic chaperonin activity | purified chaperonin ATPase assay, HTRF ADP detection, 30 min | activity change, % (no concentration beside the values), hits read low | 360,000 tested, 0.3% active | AID 651819; in the data active = activity change below about -30%; also: % is scaled to controls: 0 for no effect and ±100 for the full control effect
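TRiC (40 or 20 nM final, by batch activity) in 30 mM Tris pH 7.4, 100 mM KCl, 5 mM MgCl2, 1 mM DTT was treated with compound at 76 uM single dose, then 10 uM ATP, 30 min at 37 °C. ADP was read by HTRF Transcreener.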
Akt phos inh = blocks phosphorylation of Akt; Neuro2A IGF-stimulated pAkt S473 HTRF, 20 min; stronger effect = lower value; activity change, % for hits at 50 µM; 360,000 tested, 0.32% active; AID 651550; in the data active = activity change below about -80%; inconclusive = mostly about -51% to -80%; also: % is scaled to controls: 0 for no effect and ±100 for the full control effect
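Neuro2A cells in DMEM with 0.5% FBS, overnight at 37 deg C, given compound at single 50 µM final, then IGF (6 nM final) for 20 min at 37 deg C. Lysed; phospho-Akt Ser473 by HTRF after 24 h, 665/615 ratio.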
Mito fusion act = mitochondrial division inhibition or fusion activation. S. cerevisiae fusion-defective mutant growth rescue, CellTiterGlo 48 h. Potency, µM (highest dose often 46.1 µM), without a hit: at the highest dose growth rescue (activation), hits mostly activators. 320,000 tested, 0.23% active. AID 485298; also: potency is read from the fitted curve at half-maximal effect; % of control where 0% means no effect; nearly all actives have a fitted effect of over 45% in size
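Temperature-sensitive fusion-defective S. cerevisiae (e.g. fzo1-1, mgm1-5) were grown with compound in YPEG medium (3% ethanol, 3% glycerol) for 48 hours at 37C. Growth rescue was measured as viability by CellTiterGlo luminescence after 10 minutes at ambient.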
Apoferritin bind = candidate novel general anesthetic via apoferritin binding; apoferritin/1-aminoanthracene competitive binding, fluorescence; Potency, µM (series often up to 77.5 µM), without a hit: at the highest dose activity change, negative = displacement, hits mostly inhibitors; 350,000 tested, 0.074% active; also: potency is read from the fitted curve at half-maximal effect; % is scaled to controls: 0 for no effect and ±100 for the full control effect; nearly all actives have a fitted effect of over 20% in size
Target sequence (P02791 2-175 limits assumed): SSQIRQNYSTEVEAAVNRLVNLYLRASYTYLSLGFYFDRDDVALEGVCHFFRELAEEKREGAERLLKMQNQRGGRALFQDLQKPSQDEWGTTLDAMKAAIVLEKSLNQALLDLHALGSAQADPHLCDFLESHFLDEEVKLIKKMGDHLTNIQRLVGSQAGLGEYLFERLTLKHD
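Concentration-response curves derived by four-parameter Hill fitting of normalized fluorescence, where compounds displaced 1-AMA from 10 uM horse apoferritin following a brief 10 min room-temperature incubation; propofol titration acted as positive control.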
aSyn rescue = rescues yeast growth from alpha-synuclein toxicity | Yeast expressing alpha-synuclein, growth rescue, BacTiter-Glo, 24 h | Potency, µM (doses to about 46.1 µM), without a hit: at the top dose growth rescue (activation), most hits filed as activators | AID 652106 | 370,000 tested, 0.14% active; also: potency is read from the fitted curve at half-maximal effect; % of control where 0% means no effect; nearly all actives have a fitted effect of over 65% in size
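Readout is rescue of growth in alpha-synuclein-expressing yeast, so inhibitors of toxicity appear as activators. Growth after 24 hr at 30 deg C in galactose medium is quantified by luminescence.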
TDP-43 yeast inh = TDP-43 toxicity inhibition in yeast. TDP-43 expressing yeast growth rescue, BacTiter-Glo, 24 h. Potency, µM (titrated, usually from 46.1 µM), without a hit: at the highest dose growth rescue (activation), usual class: activators. 410,000 tested, 1.8% active; also: potency is read from the fitted curve at half-maximal effect; % of control where 0% means no effect; nearly all actives have a fitted effect of over 50% in size
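Yeast expressing TDP-43 (pregrown in raffinose, seeded at OD600=0.02 in galactose medium) exposed to compounds 24 hr at 30 deg C. Growth read by BacTiter-Glo luminescence; rescue of toxicity appears as increased signal.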
Active calls of the source: *; i = inactive; ? = inconclusive; . = no result given; ! = a repeat was not active; [ ] = dose if it differs, or a comment. Unless noted, calls follow the shape of the dose curve; as a rule, active = well fitted curve in the direction sought with a large enough effect; inconclusive = small, poorly fitted or top-dose-only effect, or another doubt; inactive = no such curve, though single readings can be large; an effect the other way counts as inactive or inconclusive.

SMILES	CCT modulator	Akt phos inh	Mito fusion act	Apoferritin bind	aSyn rescue	TDP-43 yeast inh
Cc1ccc(C(C)C)c(OCC(=O)Nc2cc(-c3nc4ccccc4[nH]3)ccc2C)c1	.	.	.	46%	.	?
CCCCN(C)CCCNC(=O)c1cc(=O)[nH]c2ccc(S(=O)(=O)N3CCCCC3C)cc12 (centres undefined)	0	i	35µM*	-16%	-4%	-3%
COc1cccc(CNC(=O)CCSCc2ccccc2F)c1	3	i	-8%	-19%	6%	14µM*
CCS(=O)(=O)c1oc(-c2ccc(F)cc2)nc1S(=O)(=O)c1ccc(Br)cc1	.	.	.	?	.	28µM*
Cc1[nH]c2ccc(C(=O)NC3CCCC3)cc2c1C	-7	i	5%	.	-3%	11%
Cc1cccc(N2CCN(C(=O)c3c(C)oc4ncnc(N5CCCCC5)c34)CC2)c1C	.	.	.	-5%	.	35µM*
Cc1ccc(/C(N)=N/OC(=O)c2ccc3ccccc3c2)cc1	-2	i	4%	-2%	-44%	1.3µM*
COc1ccc(C(=O)Nc2cccc(OC(=O)c3ccco3)c2)cc1	0	i	1%	-10%	1%	18µM*
CC(=O)c1ccccc1NC(=O)COC(=O)c1c(C)nn(-c2ccccc2)c1C	0	i	8%	.	-15%	24%
CCOC(=O)[C@]12CCC=C1N(CCC1=CCCCC1)C(=O)[C@H](CC(=O)NCc1ccccc1)C2	1	i	.	.	8%	0%
CCOC(=O)c1cccc(N2C(=O)c3ccccc3S2(=O)=O)c1	3	.	2%	?	.	11µM*
COc1ccc(C(C)=O)cc1COC(=O)c1ccc(OCc2c(C)noc2C)cc1	-2	i	-5%	-12%	4%	12%
Cn1c(=O)c(Nc2ccc(Cl)cc2)c2c3c(cccc31)C(=O)c1ccccc1-2	-1	i	-9%	-10%	9%	-11%
Cc1n[nH]c(=S)n1-c1cccc(Cl)c1	-55*	i	2%	10%	-3%	10%
C(=C\c1nc(-c2cccnc2)no1)/c1ccccc1	-6	i	-5%	-12%	-7%	2.2µM*
COc1ccc(N2CC(C(=O)N3CCC4(CC3)CC(=O)c3ccccc3O4)CC2=O)cc1 (centres undefined)	-56*	i	-5%	.	4%	25%
CCCN1C(=O)c2ccccc2NC1c1ccc(OC)cc1O (centres undefined)	-86*	i	0%	31%	-13%	-13%
C[C@@]12CCC3[C@@](CCC4[C@@]3(C)CCC[C@@]4(C)C(=O)O)(CC1=O)C2 (some centres undefined)	0	i	17%	.	5%	20µM*
CCOC(=O)CSc1nc(C)cc(C)c1C(N)=O	1	i	4%	-6%	10%	4%
CCOc1cc(/C=N/NS(=O)(=O)c2ccccc2)ccc1OS(=O)(=O)c1ccc(C)cc1	2	i	2%	-13%	-1%	17%
COc1ccccc1CC(=O)N1CCN(c2cccc(Cl)c2)CC1	1	i	3%	-10%	3%	13µM*
CCC(C)(C)c1ccc(Oc2ccc(N)cc2)cc1	4	i	3%	?	?	?
CN(C)CCCNc1nccc(N2CCN(C)CC2)n1	.	.	.	.	-2%	.
O=C(COC(=O)Cc1ccc(Br)cc1)Nc1ccc(Cl)cn1	-2	i	.	.	-15%	11µM*
Clc1cccc(-c2nc3ccc(Br)cn3c2Cc2ccccc2)c1	2	i	.	.	-16%	?
SMILES	CCT modulator	Akt phos inh	Mito fusion act	Apoferritin bind	aSyn rescue	TDP-43 yeast inh
Cn1c(/C=C/c2ccc(Br)cc2)c([N+](=O)[O-])c(=O)n(C)c1=O	1	i	-14%	-14%	0%	20µM*
COc1ccc(-c2csc(Nc3cc(C)ccn3)n2)cc1OC	-2	i	-12%	3%	-25%	14µM*
CC1CC(C)CN(C(=O)c2ccncc2)C1 (centres undefined)	-38*	i	2%	-23%	-3%	10%
Cc1ccccc1OCC(=O)NCC(=O)OCC(=O)c1ccc(F)cc1	.	.	.	.	-1%	.
CC(C)Oc1cc(F)ccc1-c1cc(C(=O)NCC2CCCCC2)[nH]n1	3	i	.	.	-22%	18µM*
COc1ccc(NC(=O)CSc2nc(C)cc(C)c2C(=O)Nc2cccc(C)c2)cc1	.	.	.	56%	.	15%
Fc1ccccc1/C=N/n1cnnc1	1	i	1%	-4%	?	-11%
Cc1nc(CC(=O)Nc2cccc(C)c2C)cs1	.	.	.	-7%	.	7%
Cc1ccc(C(=O)O/N=C(\N)c2ccccn2)cc1C	3	i	-2%	-15%	-17%	10µM*
CCOC1=C2CN(S(=O)(=O)c3ccc(C)cc3)[C@H](c3cccc4ccccc34)C[C@H]2[C@H]2C(=O)N(c3ccccc3)C(=O)[C@H]2C1	1	i	.	.	14µM*	19%
CC1(C)C(=O)N(OCc2ccccc2)C(C)(C)C(=O)N1OCc1ccccc1	-32*	i	3%	-6%	4%	?
CCCN1CNc2c(c(=O)[nH]c(=S)n2CCc2ccccc2Cl)C1	.	.	.	.	1%	.
COc1ccc(NC(=O)NC(C)(C(F)(F)F)C(F)(F)F)cc1	-79*	i	0%	-17%	-13%	5%
CC(C)S(=O)(=O)c1oc(-c2cccs2)nc1S(=O)(=O)c1ccc(F)cc1	.	.	.	-10%	.	8.9µM*
CC1(Cc2ccc(F)c(Cl)c2)C(=O)Nc2c(Cl)cccc21 (centres undefined)	-5	i	.	.	3.5µM*	22µM*
NC(=O)c1ccc2nc(-c3ccc(Oc4ccc(Cl)cc4)cc3)[nH]c2c1	.	.	.	67%	.	.
CCc1ccc(NC(=O)c2cc(S(=O)(=O)NC3CCCC3)ccc2F)cc1	.	.	.	-4%	.	20µM*
CCOc1ccc(C(=O)Nc2ccccc2CC)cc1[N+](=O)[O-]	-3	i	22%	-12%	-2%	28µM*
CCCn1nc(NC(=O)C(C)(C)C)c2cc3cc(OC)ccc3nc21	0	i	-1%	58%	1%	17%
O=C(O)CSc1nc(-c2ccc(Cl)cc2)nc2c1oc1ccccc12	2	i	8.9µM*	0%	-32%	-90%
O=C(Nc1ccc(CN2CCOCC2)cc1)c1ccc(Br)o1	0	i	6%	-1%	-1%	5%
CCOC(=O)C1CCN(c2nc3ccccc3nc2C(C#N)C(=O)NCCc2ccccc2)CC1 (centres undefined)	.	.	2%	14µM*	.	.
O=C(Nc1nnc(C2CCCCC2)s1)C1CCN(C(=O)c2ccco2)CC1	.	.	.	.	8%	.
Cc1ccn2c(=O)cc(COc3cccc(NC(=O)Nc4cccc(Cl)c4C)c3)nc2c1	.	.	.	-5%	.	12%
O=C1C2=C(C(=O)c3ccccc31)C1O[C@](CCCCN3C(=O)c4ccccc4C3=O)(Cc3c1ccc1ccccc31)O2	.	.	-6%[9.22 µM]	-14%[15.3 µM]	.	.
CCOC(=O)c1cnc2ccc(OCC)cc2c1N1CCN(c2ccccc2OC)CC1	0	i	8%	-2%	8%	35µM*
COc1ccc(Cl)cc1N=C1NC(=O)CC(C(=O)Nc2ccccc2C(F)(F)F)S1 (centres undefined)	.	.	.	-17%	?	30%

Assay outcomes from PubChem.
